Several values for one entry are separate records, joined by “and”; a condition that tells them apart may be missing. Identical values can stand only once. Records with an inconclusive call do not appear. More than one record can exist for a structure, and the calls need not agree. Values without a mark were called inactive. Activity calls are given as the source filed them. Calls follow the shape of the dose curve; as a rule, active = well fitted curve in the direction sought with a large enough effect; inconclusive = small, poorly fitted or top-dose-only effect, or another doubt; inactive = no such curve, though single readings can be large; an effect the other way counts as inactive or inconclusive.
System: not listed separately
Assay: Primary qHTS for inhibitors of nuclear receptor binding SET domain protein 2 (NSD2) in an RCH-ACV wild type WT cells (2C) (AID 1645877); also: nearly all actives have a fitted effect of over 70% in size; also: potency is read from the fitted curve at half-maximal effect; as to activity change, negative = cell killing: % is scaled to controls: 0 for no effect and ±100 for the full control effect
Settings: RCH-ACV (leukaemia line) NSD2 WT (2C) viability, CellTiter-Glo, 72 h; series mostly up to 44.9 µM; activity change, negative = cell killing: at the top concentration

Row | SMILES | activity change, negative = cell killing | Potency | outcome
1 | CN(C)C(=O)Nc1ccc(Cl)c(Cl)c1 | -10.5% |  | 
2 | O=C(O)Cc1csc(-c2ccc(Cl)cc2)n1 | -3.47% |  | 
3 | CCOC(=O)C(C#N)=C(c1ccccc1)c1ccccc1 | -20.3% |  | 
4 | O=C(O)CCC(=O)Nc1ccc(S(=O)(=O)Nc2nccs2)cc1 | -18.2% |  | 
5 | Oc1ccc(Cl)cc1Cc1cc(Cl)ccc1O |  | 18.8 µM (active) | 
6 | CN1CCC[C@@H]1CCO[C@](C)(c1ccccc1)c1ccc(Cl)cc1 |  | 13.3 µM (active) | 
7 | COc1ccc(C(=O)c2ccccc2O)c(O)c1 | 0.198% |  | 
8 | COc1cc(C(=O)NCc2ccc(OCCN(C)C)cc2)cc(OC)c1OC | -29.3% |  | 
9 | C=C[C@H]1CN2CC[C@H]1C[C@@H]2[C@@H](O)c1ccnc2ccc(OC)cc12 | -19.7% |  | 
10 | CCCN(CCC)S(=O)(=O)c1ccc(C(=O)O)cc1 |  |  | inactive
11 | COc1ccc(C(Cl)=C(c2ccc(OC)cc2)c2ccc(OC)cc2)cc1 | -0.825% |  | 
12 | CCN(CC)CCOc1ccc2c(c1)C(=O)c1cc(OCCN(CC)CC)ccc1-2 |  | 9.44 µM (active) | 
13 | CC(=O)O[C@]1(C(C)=O)CC[C@H]2[C@@H]3C=C(C)C4=CC(=O)CC[C@]4(C)[C@H]3CC[C@@]21C |  | inactive | 
14 | OCc1ccccn1 | 5.48% |  | 
15 | CCN(CC)CCNc1ccc(CO)c2sc3ccccc3c(=O)c12 |  | 1.33 µM (active) | 
16 | Cl/C(=C\n1cncn1)c1ccc(Cl)cc1Cl | -9% |  | 
17 | O=C(O)CCc1nc2ccccc2[nH]1 | 3.71% |  | 
18 | Nc1nc(Cl)nc2c1ncn2[C@@H]1O[C@H](CO)[C@@H](O)[C@@H]1F |  | 8.4 nM (active) and 37.2 nM (active) | 

Biological target: Rap guanine nucleotide exchange factor 3 (Homo sapiens) (UniProt O95398)
Assay: Confirmatory qHTS for antagonist of cAMP-regulated guanine nucleotide exchange factor 3 (EPAC1) (AID 1645880); also: nearly all actives have a fitted effect of over 55% in size; also: potency is read from the fitted curve at half-maximal effect;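 as to activity, negative = inhibition: plate controls were DMSO only for no effect and full effect of the ATA control for full effect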
Settings: EPAC1 Rap1B-BODIPY-GDP exchange, fluorescence; series mostly up to 115 µM; activity, negative = inhibition: at the top concentration
Method in brief: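 Nucleotide exchange uses 100 nM EPAC1, 250 nM RAP1B-BODIPY-GDP and 50 uM GDP, with compounds in a concentration-titration series. After 5 min at room temperature, fluorescence (480 nm ex/540 nm em) is read every 5 min for 30 min. Data are normalized to control ATA and DMSO.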

Rap guanine nucleotide exchange factor 3 (Homo sapiens), sequence (O95398 whole entry, looked up): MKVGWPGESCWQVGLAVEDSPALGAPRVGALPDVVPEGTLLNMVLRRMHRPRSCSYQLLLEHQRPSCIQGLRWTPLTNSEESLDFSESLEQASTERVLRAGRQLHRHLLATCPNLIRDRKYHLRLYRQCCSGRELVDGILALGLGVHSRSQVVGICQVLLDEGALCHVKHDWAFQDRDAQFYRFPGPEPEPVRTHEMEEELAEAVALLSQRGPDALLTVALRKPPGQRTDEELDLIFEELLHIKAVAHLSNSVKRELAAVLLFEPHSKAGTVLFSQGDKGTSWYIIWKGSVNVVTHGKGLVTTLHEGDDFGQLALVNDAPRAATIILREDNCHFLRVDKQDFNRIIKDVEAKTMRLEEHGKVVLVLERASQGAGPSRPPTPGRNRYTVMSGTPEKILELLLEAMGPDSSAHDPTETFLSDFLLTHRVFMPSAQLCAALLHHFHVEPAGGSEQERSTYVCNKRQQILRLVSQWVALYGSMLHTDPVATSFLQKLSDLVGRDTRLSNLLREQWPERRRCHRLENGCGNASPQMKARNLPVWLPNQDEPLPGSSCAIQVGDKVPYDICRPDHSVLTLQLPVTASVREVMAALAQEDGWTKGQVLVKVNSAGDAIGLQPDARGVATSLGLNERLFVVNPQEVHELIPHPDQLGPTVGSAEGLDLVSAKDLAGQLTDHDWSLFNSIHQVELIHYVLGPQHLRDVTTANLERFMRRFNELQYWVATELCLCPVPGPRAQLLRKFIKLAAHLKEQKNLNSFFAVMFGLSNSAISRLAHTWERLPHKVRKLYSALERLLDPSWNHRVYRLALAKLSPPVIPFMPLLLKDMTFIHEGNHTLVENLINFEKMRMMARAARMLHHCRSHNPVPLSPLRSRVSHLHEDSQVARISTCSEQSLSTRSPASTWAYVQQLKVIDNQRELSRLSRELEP

Row | SMILES | Potency | activity, negative = inhibition
19 | CC(C)=CCOc1ccc(/C=C/C(=O)c2ccc(OCC=C(C)C)cc2OCC(=O)O)cc1 | 49.8 µM (active) | 
20 | CCOC(=O)C(C#N)=C(c1ccccc1)c1ccccc1 |  | -13.1%
21 | CCc1oc2ccccc2c1C(=O)c1cc(Br)c(O)c(Br)c1 | 39.5 µM (active) and 39.8 µM (active) | 
22 | COc1ccc(C(Cl)=C(c2ccc(OC)cc2)c2ccc(OC)cc2)cc1 | inactive | 
23 | CC1(COc2ccc(CC3SC(=O)NC3=O)cc2)CCCCC1 (configuration not stated) | 49.8 µM (active) | 
24 | COc1ccc(C(=O)c2ccccc2)c(O)c1 |  | -12.9%
25 | Cl/C(=C\n1cncn1)c1ccc(Cl)cc1Cl |  | -12.2%
26 | C=C1c2cccc(O)c2C(O)=C2C(=O)[C@]3(O)C(O)=C(C(N)=O)C(=O)[C@@H](N(C)C)[C@@H]3[C@@H](O)[C@H]12 | 47.8 µM (active) | 

Biological target: Rap guanine nucleotide exchange factor 3 (Homo sapiens) (UniProt O95398)
Assay: Confirmatory qHTS for agonist of cAMP-regulated guanine nucleotide exchange factor 3 (EPAC1) (AID 1645881);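 also: EPAC1 catalysed release of BODIPY-GDP from Rap1B seen as fluorescence loss; 100% = effect of cAMP agonist control; nearly all actives have a fitted effect of over 75% in size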
Settings: EPAC1 Rap1B BODIPY-GDP exchange fluorescence, 100% = cAMP control response; series mostly up to 154 µM; activation: at the top concentration

Row | SMILES | activation | outcome
27 | CC(C)=CCOc1ccc(/C=C/C(=O)c2ccc(OCC=C(C)C)cc2OCC(=O)O)cc1 | -11.4% | 
28 | CCOC(=O)C(C#N)=C(c1ccccc1)c1ccccc1 | -8.2% | 
29 | Oc1ccc(Cl)cc1Cc1cc(Cl)ccc1O | 12.2% | 
30 | COc1ccc(C(=O)c2ccccc2O)c(O)c1 | -7.19% | 
31 | CCc1oc2ccccc2c1C(=O)c1cc(Br)c(O)c(Br)c1 |  | inactive
32 | COc1ccc(C(Cl)=C(c2ccc(OC)cc2)c2ccc(OC)cc2)cc1 |  | inactive
33 | CC1(COc2ccc(CC3SC(=O)NC3=O)cc2)CCCCC1 (configuration not stated) | -22.2% | 
34 | CO[C@H]1C=CO[C@@]2(C)Oc3c(C)c(O)c4c(O)c(c(/C=N/N5CCN(C)CC5)c(O)c4c3C2=O)NC(=O)/C(C)=C\C=C[C@H](C)[C@H](O)[C@@H](C)[C@@H](O)[C@@H](C)[C@H](OC(C)=O)[C@@H]1C | 4.23% | 
35 | COc1ccc(C(=O)c2ccccc2)c(O)c1 | 3.89% | 
36 | Cl/C(=C\n1cncn1)c1ccc(Cl)cc1Cl | 5.27% | 
37 | CCc1oc2ccccc2c1C(=O)c1cc(I)c(O)c(I)c1 | 10.4% | 
38 | C=C1c2cccc(O)c2C(O)=C2C(=O)[C@]3(O)C(O)=C(C(N)=O)C(=O)[C@@H](N(C)C)[C@@H]3[C@@H](O)[C@H]12 | -5.73% | 

Biological target: Rap guanine nucleotide exchange factor 4 (Homo sapiens) (UniProt Q8WZA2)
Assay: Confirmatory qHTS for agonist of cAMP-regulated guanine nucleotide exchange factor 4 (EPAC2) (AID 1645884);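 also: nucleotide exchange releases bodipy-GDP from Rap1 and this lowers its fluorescence; % is scaled to controls: 0 for no effect and ±100 for the full control effect; nearly all actives have a fitted effect of over 65% in size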
Settings: EPAC2 GEF activity, Rap1B-BODIPY-GDP fluorescence, percent relative to cAMP agonist control; series mostly up to 154 µM; activation: at the top concentration

Rap guanine nucleotide exchange factor 4 (Homo sapiens), sequence (Q8WZA2 whole entry, looked up): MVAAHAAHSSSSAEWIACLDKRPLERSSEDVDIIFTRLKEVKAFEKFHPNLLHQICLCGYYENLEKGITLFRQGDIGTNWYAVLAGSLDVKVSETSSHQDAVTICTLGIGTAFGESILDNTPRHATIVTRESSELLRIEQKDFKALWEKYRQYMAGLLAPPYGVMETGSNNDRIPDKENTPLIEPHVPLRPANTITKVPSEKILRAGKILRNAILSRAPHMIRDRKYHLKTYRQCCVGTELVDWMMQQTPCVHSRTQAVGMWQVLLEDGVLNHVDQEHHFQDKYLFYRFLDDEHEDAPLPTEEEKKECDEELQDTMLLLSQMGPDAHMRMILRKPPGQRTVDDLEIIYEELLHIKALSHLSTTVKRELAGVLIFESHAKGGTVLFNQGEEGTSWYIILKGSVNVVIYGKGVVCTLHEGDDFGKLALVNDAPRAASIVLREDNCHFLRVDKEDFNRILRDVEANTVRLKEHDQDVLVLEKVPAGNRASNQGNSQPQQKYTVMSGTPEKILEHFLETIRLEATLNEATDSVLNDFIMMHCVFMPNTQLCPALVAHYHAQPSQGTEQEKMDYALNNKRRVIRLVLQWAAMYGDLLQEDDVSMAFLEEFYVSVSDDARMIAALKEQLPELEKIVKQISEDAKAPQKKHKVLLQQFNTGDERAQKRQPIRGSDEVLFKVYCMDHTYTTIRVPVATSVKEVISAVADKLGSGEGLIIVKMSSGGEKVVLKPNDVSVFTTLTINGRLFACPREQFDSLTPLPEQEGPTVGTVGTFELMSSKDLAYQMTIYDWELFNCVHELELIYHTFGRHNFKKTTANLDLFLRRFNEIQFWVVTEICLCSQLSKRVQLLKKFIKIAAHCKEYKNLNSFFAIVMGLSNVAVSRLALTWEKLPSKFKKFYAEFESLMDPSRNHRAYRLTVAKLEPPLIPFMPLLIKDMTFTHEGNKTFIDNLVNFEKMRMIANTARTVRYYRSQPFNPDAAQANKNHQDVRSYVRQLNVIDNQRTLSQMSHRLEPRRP

Row | SMILES | activation | outcome
39 | CC(C)=CCOc1ccc(/C=C/C(=O)c2ccc(OCC=C(C)C)cc2OCC(=O)O)cc1 | -12.1% | 
40 | CCOC(=O)C(C#N)=C(c1ccccc1)c1ccccc1 | -7.48% | 
41 | COc1ccc(C(=O)c2ccccc2O)c(O)c1 | 10% | 
42 | CCc1oc2ccccc2c1C(=O)c1cc(Br)c(O)c(Br)c1 |  | inactive
43 | COc1ccc(C(Cl)=C(c2ccc(OC)cc2)c2ccc(OC)cc2)cc1 |  | inactive
44 | CC1(COc2ccc(CC3SC(=O)NC3=O)cc2)CCCCC1 (configuration not stated) | -34% | 
45 | CO[C@H]1C=CO[C@@]2(C)Oc3c(C)c(O)c4c(O)c(c(/C=N/N5CCN(C)CC5)c(O)c4c3C2=O)NC(=O)/C(C)=C\C=C[C@H](C)[C@H](O)[C@@H](C)[C@@H](O)[C@@H](C)[C@H](OC(C)=O)[C@@H]1C | 11.1% | 
46 | COc1ccc(C(=O)c2ccccc2)c(O)c1 | 5.24% | 
47 | Cl/C(=C\n1cncn1)c1ccc(Cl)cc1Cl | 8.05% | 
48 | CCc1oc2ccccc2c1C(=O)c1cc(I)c(O)c(I)c1 | 10.1% | 
49 | C=C1c2cccc(O)c2C(O)=C2C(=O)[C@]3(O)C(O)=C(C(N)=O)C(=O)[C@@H](N(C)C)[C@@H]3[C@@H](O)[C@H]12 | -13.2% | 

Biological target: Rap guanine nucleotide exchange factor 4 (Homo sapiens) (UniProt Q8WZA2)
Assay: Confirmatory qHTS for antagonist of cAMP-regulated guanine nucleotide exchange factor 4 (EPAC2) (AID 1645885); also: nearly all actives have a fitted effect of over 25% in size; also: potency is read from the fitted curve at half-maximal effect; as to activity change, negative = inhibition: % is scaled to controls: 0 for no effect and ±100 for the full control effect
Settings: EPAC2 Rap1B-BODIPY-GDP exchange fluorescence, biochemical; series mostly up to 114 µM; activity change, negative = inhibition: at the top concentration

Row | SMILES | Potency | activity change, negative = inhibition
50 | CC(C)=CCOc1ccc(/C=C/C(=O)c2ccc(OCC=C(C)C)cc2OCC(=O)O)cc1 | 39.3 µM (active) | 
51 | CCOC(=O)C(C#N)=C(c1ccccc1)c1ccccc1 | 49.4 µM (active) | 
52 | Oc1ccc(Cl)cc1Cc1cc(Cl)ccc1O | 35 µM (active) | 
53 | COc1ccc(C(=O)c2ccccc2O)c(O)c1 | 44.1 µM (active) | 
54 | CCc1oc2ccccc2c1C(=O)c1cc(Br)c(O)c(Br)c1 | 27.8 µM (active) | -17.2% [at 12.7 µM]
55 | COc1ccc(C(Cl)=C(c2ccc(OC)cc2)c2ccc(OC)cc2)cc1 | 7.84 µM (active) and 2.31 µM (active) | 
56 | CC1(COc2ccc(CC3SC(=O)NC3=O)cc2)CCCCC1 (configuration not stated) | 44.1 µM (active) | 
57 | CO[C@H]1C=CO[C@@]2(C)Oc3c(C)c(O)c4c(O)c(c(/C=N/N5CCN(C)CC5)c(O)c4c3C2=O)NC(=O)/C(C)=C\C=C[C@H](C)[C@H](O)[C@@H](C)[C@@H](O)[C@@H](C)[C@H](OC(C)=O)[C@@H]1C | 44.1 µM (active) | 
58 | COc1ccc(C(=O)c2ccccc2)c(O)c1 | 31.2 µM (active) | 
59 | Cl/C(=C\n1cncn1)c1ccc(Cl)cc1Cl |  | -17.7%
60 | CCc1oc2ccccc2c1C(=O)c1cc(I)c(O)c(I)c1 | 27.8 µM (active) | 
61 | C=C1c2cccc(O)c2C(O)=C2C(=O)[C@]3(O)C(O)=C(C(N)=O)C(=O)[C@@H](N(C)C)[C@@H]3[C@@H](O)[C@H]12 |  | -18.3%

From PubChem BioAssay (NCATS)
